From PubChem BioAssay
Where “and” joins values, the source holds several entries; their conditions need not be identical. Equal values may be shown once.

These compounds were tested against Alpha-bungarotoxin (Bungarus multicinctus) (UniProt P60615) (assay: compounds binding labelled alpha-BTX control protein – biochemical, small-molecule microarray, Alexa647 label, 635/667 nm fluorescence, artefact control for SMM control protein annotation, profiling panel (AID 1117)). Conditions: alpha-BTX-A647 binding fluorescence, higher = more signal.
Alpha-bungarotoxin (Bungarus multicinctus), sequence (P60615 whole entry, looked up): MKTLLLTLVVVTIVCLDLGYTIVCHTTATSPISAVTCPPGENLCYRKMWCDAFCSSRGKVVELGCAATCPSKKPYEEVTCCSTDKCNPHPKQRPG

SMILES	composite z-score
CC(CO)N1C(=O)[C@@H]2C3C(=O)OCCC=C[C@H]3OC23C=CCN(CCN2CCOCC2)C(=O)[C@@H]13 (some centres undefined)	-0.106 and -0.0808
COC(=O)C1=C(C)N(Cc2ccccc2)C2=C(C(C)=O)[C@H](c3ccccc3)[C@@](O)(C(=O)OC)C(=O)N2[C@@H]1c1ccccc1	0.538 and -0.436
CC(C)=NOC[C@@H](O)COCc1ccco1	-1.1
C[C@@H]1CC[C@H]2C(=O)NC[C@@H](O)CN2[C@H]1c1ccc(Br)cc1	0.141 and -0.195
CCOC(=O)[C@@H]1CC2O[C@]23C[C@@H]1C(=O)N1CCC[C@@H]1[C@H]3O[Si](C)(C)C(C)(C)C (some centres undefined)	0.102 and -0.667
C[N+](C)(C)CCCCNC(=O)[C@H]1C[C@H]2C(=O)N[C@@H](CCCC[N+](C)(C)C)C(=O)N2[C@H]1c1ccc(O)cc1	0.0509 and -0.801
CC(C)[Si]1(C(C)C)OCc2cc(CCCc3cc4c(c(CCc5ccccc5)n3)[Si](C(C)C)(C(C)C)OC4)nc(CCc3ccccc3)c21	-1.36 and 0.0493
COC(=O)C1=C(C)N(Cc2ccccc2)C2=C3C(=O)N(c4ccccc4)C(=O)[C@@H]3[C@@](O)(C(=O)OC)C(=O)N2[C@@H]1c1ccccc1	0.231 and 1.87
CO[C@H]1COC(=O)CC=C[C@H](C)[C@H](OC)COC(=O)[C@@H](C)COC(=O)CC=C[C@@H]1C	-0.683 and -0.62
C=CCN(C(=O)C1N(c2ccc(CCO)cc2)C(=O)C2C(C(=O)O)C3C=CC21O3)c1ccc(OC)cc1 (centres undefined)	-0.102 and -0.62
COC(=O)[C@@]1(Cc2ccc(F)cc2)[C@H]2c3cc(C(=O)N4CCCC4)n(Cc4c(CO)[nH]cc(C)c4=O)c3C[C@H]2CN1C(=O)c1ccccc1	0.234 and -0.124
CC(CO)N1C(=O)[C@@H]2C3C(=O)OCCC=C[C@H]3OC23C=CCN(c2ccc(Cl)cc2)C(=O)[C@@H]13 (some centres undefined)	0.0882 and -0.198
C=CCN(CCCC)C(=O)C(c1cccs1)N(C(=O)/C=C\C(=O)O)c1c(Cl)cccc1CO (centres undefined)	-1.09 and -1.15
CCOC(=O)C[C@H]1[C@H](OC(=O)c2ccccc2-c2ccccc2)[C@@H](NC(=O)c2ccccc2)c2cc(OCCCO)ccc2N1C(=O)c1ccc2ccccc2n1	0.328 and 0.833
C=CCN(C(=O)C1N(c2c(Cl)cccc2CO)C(=O)C2C(C(=O)O)C3C=CC21O3)C(C)(C)C (centres undefined)	-1.09 and -1.44
C#CCCCON=C1C[C@@H](O)[C@@H](O)[C@@H]2[C@@H]3C(=O)N(C4CCCCC4)C(=O)[C@@H]3CC[C@H]12	2.51
C=CCN(CCCC)C(=O)C1N(c2ccc(CCO)cc2)C(=O)C2C(C(=O)O)C3C=CC21O3 (centres undefined)	-0.577 and -1.86
C=CCN(C(=O)C1N(c2c(Cl)cccc2CO)C(=O)C2C(C(=O)O)C3C=CC21O3)c1ccc(OC)cc1 (centres undefined)	-0.64 and -2.45
CON(C)C(=O)c1nnc2c3ccccc3n(S(=O)(=O)c3ccc(C)cc3)c2n1	0.787 and 0.219
CCCC[C@@H]1CN2[C@H](c3ccc(Br)cc3)[C@@H](C)CC[C@H]2C(=O)O1	0.412 and 0.575

SMILES	composite z-score
C=CCN(CCCCC)C(=O)C1N(c2ccc(CCO)cc2)C(=O)C2C(C(=O)O)C3C=CC21O3 (centres undefined)	-2.97 and -1.37
C=CCN(Cc1ccccc1)C(=O)C1N(C(C)(C)CO)C(=O)C2C(C(=O)O)C3C=CC21O3 (centres undefined)	-2.89 and -1.25
O=C1C[C@]2(c3ccc([N+](=O)[O-])cc3)C(=O)N(Cc3ccccc3)c3cc(CO)ccc3[C@H]2N1C1CCCCC1	0.0277 and -0.0515
C=CCN(Cc1ccccc1)C(=O)C(c1cccs1)N(C(=O)/C=C\C(=O)O)c1c(Cl)cccc1CO (centres undefined)	-0.974 and -2.03
CCOC(=O)c1ccc(NC(=O)O[C@H]2[C@H](OC(=O)Nc3ccccc3)[C@@H](OC(=O)Nc3ccccc3)[C@@H](OC)O[C@@H]2CO)cc1	2.04 and 1.85
C=C(C)C(=O)OC[C@@H]1CN2[C@@H](CC[C@@H](C)[C@@H]2c2ccc(Br)cc2)C(=O)O1	0.548
CC(CO)N1C(=O)[C@@H]2C3C(=O)OCCC=C[C@H]3OC23C=CCN(Cn2nnc4ccccc42)C(=O)[C@@H]13 (some centres undefined)	-0.652 and -0.332
O=C(NN=C1C[C@@H](O)[C@@H](O)[C@@H]2[C@@H]3C(=O)N(Cc4ccc5c(c4)OCO5)C(=O)[C@@H]3CC[C@H]12)OCc1ccccc1	-0.394
COC(=O)[C@@]1(Cc2ccc(OC)cc2)[C@H]2c3cc(C(=O)N(C)C)n(Cc4ccc(O)c(OC)c4)c3C[C@H]2CN1C(=O)c1ccccc1	0.526 and 0.245
O=C1NC(=O)C2C1C=CC(C(O)c1ccc([N+](=O)[O-])cc1)N2Nc1ccc(Cl)cc1Cl (centres undefined)	1.18 and 1.56
CC(C)=CCCC(C)=CCON=C1C[C@@H](O)[C@@H](O)[C@@H]2[C@@H]3C(=O)N([C@@H](C)c4ccccc4)C(=O)[C@@H]3CC[C@H]12	0.417
COC(=O)C1=C(C)N(Cc2ccccc2)C2=C3C(=O)CCC[C@@H]3[C@@](O)(C(=O)OC)C(=O)N2[C@@H]1c1ccccc1	0.187 and -0.503
CCCC[C@@H]1CN2[C@@H](CC[C@@H](C)[C@@H]2c2ccc(Br)cc2)C(=O)O1	0.439 and 0.105
CCN1C(=O)[C@H]2[C@H]3[C@H](O)[C@H](O)CC(=NOC)[C@@H]3CC[C@H]2C1=O	0.178
CC(C)OC(=O)C=C1C[C@@H](c2cccc(C(F)(F)F)c2)O[C@@H](c2cccc(C(F)(F)F)c2)O1	0.613 and 0.269
CC(C)=NO[C@@H](C)c1cc(-c2c(C)cc(C)cc2C)no1	0.282
C=CCN(C(=O)C1N(CCOCCO)C(=O)C2C(C(=O)O)C3C=CC21O3)c1ccc(OC)cc1 (centres undefined)	-1.18 and -2.65
C=CCN(C(=O)C(c1cccs1)N(CCOCCO)C(=O)/C=C\C(=O)O)c1ccc(OC)cc1 (centres undefined)	-0.744 and -2.86
C=CCN(Cc1ccccc1)C(=O)C(c1cccs1)N(C(=O)/C=C\C(=O)O)c1ccc(CCO)cc1 (centres undefined)	-1.7 and -1.25
